PubChem BioAssay AID1053 (University of Pittsburgh Molecular Library Screening Center, 2008)
Active and inactive are the calls of the source. The rule behind the calls is not given here.

What follows are compounds tested against Serine/threonine-protein kinase PLK1 (Homo sapiens) (UniProt P53350) (assay: Plk1 polo box domain binding inhibitors, SAR follow-up, biochemical, fluorescence polarization, purchased analogs (AID 1053)). Settings: Plk1 PBD fluorescence polarization peptide binding; at 20 µM; hits give high values.
Sequence of Serine/threonine-protein kinase PLK1 (Homo sapiens) (P53350 whole entry, looked up, the tested form may be a part): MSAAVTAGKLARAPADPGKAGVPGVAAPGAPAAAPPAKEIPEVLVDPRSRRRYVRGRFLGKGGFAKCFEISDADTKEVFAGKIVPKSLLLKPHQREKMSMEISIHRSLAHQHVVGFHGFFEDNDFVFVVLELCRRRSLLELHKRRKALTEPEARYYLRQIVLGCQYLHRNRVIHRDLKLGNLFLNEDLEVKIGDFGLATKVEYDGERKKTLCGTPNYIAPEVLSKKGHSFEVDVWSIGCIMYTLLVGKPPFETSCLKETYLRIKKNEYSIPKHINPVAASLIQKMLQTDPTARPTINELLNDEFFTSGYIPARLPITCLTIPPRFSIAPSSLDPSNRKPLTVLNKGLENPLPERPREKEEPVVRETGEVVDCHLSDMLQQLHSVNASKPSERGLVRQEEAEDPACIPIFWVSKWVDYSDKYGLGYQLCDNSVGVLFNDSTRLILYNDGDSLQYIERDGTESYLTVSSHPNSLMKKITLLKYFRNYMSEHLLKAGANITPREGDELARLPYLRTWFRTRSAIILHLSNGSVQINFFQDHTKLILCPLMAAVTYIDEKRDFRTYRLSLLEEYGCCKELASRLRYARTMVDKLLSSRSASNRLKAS

inhibition, inactive:
CC(=O)N(CN1C(=O)c2cc(Cl)c(Cl)cc2C1=O)c1ccc(C)c(Cl)c1 -45.5%
COC(=O)c1ccc(NC(=O)c2cc(-c3ccc(C)o3)nc3ccccc23)cc1 25.4%
CCOC(=O)c1ccc(NC(=O)c2cc3ccccc3oc2=O)cc1 -10.3%
CCOC(=O)c1ccc(NC(=O)C2Oc3ccccc3OC2C)cc1 (centres undefined) -28.8%
CC(=O)N(/N=C1\Sc2ccccc2C1=O)c1ccccc1[N+](=O)[O-] 32%
CCOC(=O)c1ccc(N=Cc2c(O)n(-c3cccc(OC)c3)c(=O)[nH]c2=O)cc1 -40.6%
Cn1c(=O)[nH]c2nnc(-c3ccc(F)cc3)nc2c1=O -42.3%
CCOc1ccc(-c2nc3c(=O)n(C)c(=O)nc-3n(C)n2)cc1OC 34.4%
CCOC(=O)c1ccc(NC(=O)C2C3CCC(C3)C2C(=O)O)cc1 (centres undefined) -61.5%
